Results: PubChem BioAssay (NCATS)
“And” between values parts separate entries of the source, which are not always exact repeats. Equal values may be shown once. Results filed as inconclusive are left out. The source made the active and inactive calls. The call rests on the fitted dose curve; in most records, active means well fitted inhibition curve with a large enough effect; inconclusive means small, poorly fitted or top-dose-only effect; inactive means flat fitted curve, though single readings scatter.

What was measured:
[1] = Drug repurposing screens with cells derived from glioblastoma tumor samples (AID 1345199); conditions: GBM patient neurospheres viability, ATP luminescence, 48 h; further: nearly all actives have a fitted effect of over 40% in size
In short: (§1)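 Four patient lines of CD133+ GBM neurospheres were screened at several concentrations; hits were retested in those lines plus three slower-growing GBM lines, using 48-hour treatment and ATP-based viability.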

astro = control astrocytes; assay: as above; conditions: viability, ATP luminescence, 48 h; series mostly up to 45.9 µM
In short: as §1

[2] = at 45.9 µM (top of the series), tumour line B
[3] = at 45.9 µM (top of the series), tumour line D
[4] = at 46 µM (top of the series), tumour line A
[5] = at 46.1 µM (top of the series), tumour line C
[6] = at 20 µM (top of the series), tumour line C
[7] = at 21.2 µM (top of the series), tumour line B
[8] = at 21.2 µM (top of the series), tumour line D
[9] = at 21.3 µM (top of the series), tumour line A
On the % scale 0 is the no-effect control and ±100 the full control effect; potency means the concentration at half of the fitted maximal effect.

C[C@@H]1C/C=C/C=C/C=C/C=C/[C@H](O[C@@H]2O[C@H](C)[C@@H](O)[C@H](N)[C@@H]2O)C[C@@H]2O[C@](O)(C[C@@H](O)C[C@H]3O[C@@H]3/C=C/C(=O)O1)C[C@H](O)[C@H]2C(=O)O
inactive: activity, negative = cell killing [1, 2] -13.9% | activity, negative = cell killing [1, 3] -5.09% | activity, negative = cell killing [1, 4] -20.3% | activity, negative = cell killing [1, 5] -13.5% | Potency (astro)

CN1C(=O)OC(C)(C)C1=O
inactive: activity, negative = cell killing [1, 6] -9% | activity, negative = cell killing [1, 7] 0.292% | activity, negative = cell killing [1, 8] -3.8% | activity, negative = cell killing [1, 9] -18.7% | Potency (astro)

NC(=O)c1ccc[n+]([C@@H]2O[C@H](COP(=O)([O-])OP(=O)(O)OC[C@H]3O[C@@H](n4cnc5c(N)ncnc54)[C@H](O)[C@@H]3O)[C@@H](O)[C@H]2O)c1
inactive: activity, negative = cell killing [1, 6] -16.9% | activity, negative = cell killing [1, 7] 8.41% | activity, negative = cell killing [1, 8] -3.83% | activity, negative = cell killing [1, 9] -22.7% | Potency (astro)

CO/N=C(\C(=O)N[C@@H]1C(=O)N2C(C(=O)O)=C(CSc3nc(C)c(CC(=O)O)s3)CS[C@H]12)c1csc(N)n1
inactive: activity, negative = cell killing [1, 2] -4.93% | activity, negative = cell killing [1, 3] 3.79% | activity, negative = cell killing [1, 4] -22% | activity, negative = cell killing [1, 5] -20.8% | Potency (astro)

O=C1/C(=C\c2cccs2)CCC/C1=C\c1cccs1
inactive: activity, negative = cell killing [1, 2] -19.7% | activity, negative = cell killing [1, 3] -28.6% | activity, negative = cell killing [1, 5] -23.9% | Potency (astro)
active: Potency ([1]; tumour line A) 25.1 µM

Cn1cc(NC(=O)c2cc(NC(=O)c3cc(NC=O)cn3C)cn2C)cc1C(=O)NCCC(=N)N
inactive: activity, negative = cell killing [1, 2] -15.1% | activity, negative = cell killing [1, 3] -11.2% | activity, negative = cell killing [1, 4] -20.5% | activity, negative = cell killing [1, 5] -26.2% | Potency (astro)

COC(=O)CCC[N+](C)(C)C
inactive: activity, negative = cell killing [1, 2] 2.12% | activity, negative = cell killing [1, 3] -8.53% | activity, negative = cell killing [1, 4] -30.6% | activity, negative = cell killing [1, 5] -18.9% | Potency (astro)

CCCc1nc(C(C)(C)O)c(C(=O)OCc2oc(=O)oc2C)n1Cc1ccc(-c2ccccc2-c2nn[nH]n2)cc1
inactive: activity, negative = cell killing [1, 2] -17.3% | activity, negative = cell killing [1, 3] -13.8% | activity, negative = cell killing [1, 4] -13% | activity, negative = cell killing [1, 5] -13.1% | Potency (astro)

NC(N)=NCC1COC2(CCCCC2)O1 (stereo not given)
inactive: activity, negative = cell killing [1, 6] -12.8% | activity, negative = cell killing [1, 7] -14.2% | activity, negative = cell killing [1, 8] -12.9% | activity, negative = cell killing [1, 9] -18.6% | Potency (astro)

COc1cc2c(cc1OC)[C@@H](Cc1cc(OC)c(OC)c(OC)c1)[N+](C)(CCCOC(=O)CC/C=C/CCC(=O)OCCC[N+]1(C)CCc3cc(OC)c(OC)cc3[C@H]1Cc1cc(OC)c(OC)c(OC)c1)CC2 (stereo not given in full)
inactive: activity, negative = cell killing [1, 2] -17.7% and -2.67% | activity, negative = cell killing [1, 3] -12.5% and -11.6% | activity, negative = cell killing [1, 4] -22.5% | activity, negative = cell killing [1, 5] -14.7% and -8.1% | Potency (astro)

O=P(O)(O)OC[C@H]1O[C@](O)(COP(=O)(O)O)[C@@H](O)[C@@H]1O
inactive: activity, negative = cell killing [1, 2] -4.16% | activity, negative = cell killing [1, 3] -21.7% | activity, negative = cell killing [1, 4] -47.3% | activity, negative = cell killing [1, 5] -3.41% | Potency (astro)

NC(=O)C1c2ccccc2CCc2ccccc21
inactive: activity, negative = cell killing [1, 2] 4.21% | activity, negative = cell killing [1, 3] -18.6% | activity, negative = cell killing [1, 4] -34% | activity, negative = cell killing [1, 5] -17.6% | Potency (astro)

C[S+](C)CCC(N)C(=O)O (stereo not given)
inactive: activity, negative = cell killing [1, 2] -1.5% | activity, negative = cell killing [1, 3] -4.21% | activity, negative = cell killing [1, 4] -14.6% | activity, negative = cell killing [1, 5] -27.3% | Potency (astro)

NC[C@H]1O[C@H](O[C@H]2[C@H](O)[C@@H](O[C@H]3O[C@H](CO)[C@@H](O)[C@H](N)[C@H]3O)[C@H](N)C[C@@H]2N)[C@H](N)C[C@@H]1O
inactive: activity, negative = cell killing [1, 6] 1.26% | activity, negative = cell killing [1, 7] -9.72% | activity, negative = cell killing [1, 8] -3.61% | activity, negative = cell killing [1, 9] -18.4% | Potency (astro)

CO/N=C(\C(=O)N[C@@H]1C(=O)N2C(C(=O)O)=CCS[C@H]12)c1csc(N)n1
inactive: activity, negative = cell killing [1, 2] -10.9% | activity, negative = cell killing [1, 3] -17.7% | activity, negative = cell killing [1, 4] -10.3% | activity, negative = cell killing [1, 5] -14% | Potency (astro)

CC[C@H]1OC(=O)C[C@@H](O)[C@H](C)[C@@H](O[C@@H]2O[C@H](C)[C@@H](O[C@H]3C[C@@](C)(O)[C@@H](O)[C@H](C)O3)[C@H](N(C)C)[C@H]2O)[C@@H](CC=O)C[C@@H](C)C(=O)/C=C/C(C)=C/[C@@H]1CO[C@@H]1O[C@H](C)[C@@H](O)[C@@H](OC)[C@H]1OC
inactive: activity, negative = cell killing [1, 2] -18.4% and -8.3% | activity, negative = cell killing [1, 3] -0.155% and -17.6% | activity, negative = cell killing [1, 4] -15.7% | activity, negative = cell killing [1, 5] -3.5% and -16.4% | Potency (astro)
